This note sets out measurements from PubChem BioAssay (EPA / NIEHS).

Test [1] can be described thus: CEETOX_H295R_PROG: CeeTox H295R High-throughput Steroidogenesis Assay for Progesterone (PROG) (AID 2283442).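 For AC50: human H295R adrenal cells primed with 10 µM forskolin before dosing; progesterone secreted into medium by H295R cells measured by HPLC-MS/MS.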 The note with it: actives raise or lower the signal. In outline: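 Steps: seed H295R cells and let them adhere overnight; prime 48 h with 10 uM forskolin; dose with compound in DMSO at 0.1% final for 48 h; extract medium steroids with MTBE; measure progesterone by LC-MS/MS. MTT viability was run in the same wells.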

Read-out in test [2]: Tumor necrosis factor receptor superfamily member 6 (Homo sapiens) (UniProt P25445)
The test can be described thus: LTEA_HepaRG_FAS: Life Technologies and Expression Analysis (LTEA) Assay for Fas cell surface death receptor (FAS) using HepaRG (AID 2283447). The conditions noted are these: mRNA level, 48 h; actives raise or lower the signal. In a few lines:
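FAS transcript level was measured by TaqMan qRT-PCR against three housekeeping genes after 48 h chemical exposure. Cells were HepaRG, 0.5% DMSO vehicle, with a top concentration of 100 uM and half-log dilutions over eight points, in duplicate.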

Read-out in test [3]: Fatty acid synthase (Homo sapiens) (UniProt P49327)
The test can be described thus: LTEA_HepaRG_FASN: Life Technologies and Expression Analysis (LTEA) Assay for Fatty Acid Synthase (FASN) using HepaRG (AID 2283448).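 For AC50: differentiated human HepaRG liver cells in serum-free induction medium.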 The conditions noted are these: mRNA level, 48 h; actives raise or lower the signal. In a few lines: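 Cells were plated, cultured 48 h, switched to serum-free induction medium, then dosed in duplicate (max 100 uM, half-log dilutions, 0.5% DMSO) for 48 h. RNA was then isolated and FASN quantified by qRT-PCR.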

Read-out in test [4]: Cyclin Dependent Kinase Inhibitor 1A (CDKN1A), CDKN1A (gene 1026)
Put plainly: LTEA_HepaRG_CDKN1A: Life Technologies and Expression Analysis (LTEA) Assay for Cyclin Dependent Kinase Inhibitor 1A (CDKN1A) using HepaRG (AID 2283450). The note with it: mRNA level, 48 h; actives raise or lower the signal. In outline: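 Read-out is CDKN1A mRNA by TaqMan qRT-PCR, normalized to three housekeeping genes and fitted in both directions against the DMSO baseline. Human HepaRG cells were treated 48 h with test chemicals up to 100 uM in half-log steps, 0.5% DMSO.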

Read-out in test [5]: Cyclin D1 (CCND1), CCND1 (gene 595)
Put plainly: LTEA_HepaRG_CCND1: Life Technologies and Expression Analysis (LTEA) Assay for Cyclin D1 (CCND1) using HepaRG (AID 2283451). The note with it: mRNA level, 48 h; actives raise or lower the signal. In outline: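 HepaRG plated 48 h, medium switched to serum-free induction medium, chemicals added in duplicate (top 100 uM, half-log steps, 0.5% DMSO) for 48 h, cells lysed, RNA measured by TaqMan qRT-PCR.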

Read-out in test [6]: catalase (CAT), CAT (gene 847)
Put plainly: LTEA_HepaRG_CAT: Life Technologies and Expression Analysis (LTEA) Assay for catalase (CAT) using HepaRG (AID 2283452). The conditions noted are these: mRNA level, 48 h; actives raise or lower the signal. In a few lines: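 Expression of CAT was quantified by TaqMan qRT-PCR with ACTB/GAPDH/POLR2A normalization after 48 h chemical exposure of HepaRG. Eight-point half-log series, top 100 uM, in 0.5% DMSO; gain or loss fitted against vehicle.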

Read-out in test [7]: flavin-containing dimethylaniline monooxygenases 3 (FMO3), FMO3 (gene 2328)
Put plainly: LTEA_HepaRG_FMO3: Life Technologies and Expression Analysis (LTEA) Assay for flavin-containing dimethylaniline monooxygenases 3 (FMO3) using HepaRG (AID 2283453). The conditions noted are these: mRNA level, 48 h; actives raise or lower the signal. In outline:
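FMO3 transcript quantified by TaqMan qRT-PCR against three housekeeping genes after 48 h chemical exposure of HepaRG cells. Eight-point half-log series, top 100 uM, 0.5% DMSO vehicle; phenobarbital 1mM induction control; up- or down-regulation fitted.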

Read-out in test [8]: Cytochrome P450 (CYP1A1), CYP1A1 (gene 1543)
Put plainly: LTEA_HepaRG_CYP1A1: Life Technologies and Expression Analysis (LTEA) Assay for Cytochrome P450 (CYP1A1) using HepaRG (AID 2283454). The note with it: mRNA level, 48 h; actives raise or lower the signal. In a few lines: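 HepaRG, 48 h post-plating switched to serum-free induction medium; 8-pt conc-response (top 100 uM, half-log, 0.5% DMSO), duplicates, 48 h. Lysis in RLT, TaqMan qRT-PCR for CYP1A1; gain or loss vs DMSO.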

Read-out in test [9]: CFLAR gene, CFLAR (gene 8837)
The test can be described thus: LTEA_HepaRG_CFLAR: Life Technologies and Expression Analysis (LTEA) Assay for CFLAR gene using HepaRG (AID 2283455). The conditions noted are these: mRNA level, 48 h; actives raise or lower the signal. In a few lines: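 Transcript level by qRT-PCR (normalized to ACTB, GAPDH and POLR2A) after 48 h chemical exposure of HepaRG cells, top concentration 100 uM with half-log steps, 0.5% DMSO vehicle, duplicates; fitted bidirectionally against DMSO baseline.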

Read-out in test [10]: Forkhead box O1 (FOXO1), FOXO1 (gene 2308)
Put plainly: LTEA_HepaRG_FOXO1: Life Technologies and Expression Analysis (LTEA) Assay for Forkhead box O1 (FOXO1) using HepaRG (AID 2283456). The conditions noted are these: mRNA level, 48 h; actives raise or lower the signal. In a few lines: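 FOXO1 transcript quantified by qRT-PCR after 48 h chemical exposure (top 100 uM, half-log steps, 0.5% DMSO) of HepaRG cells, housekeeping-normalized (ACTB/GAPDH/POLR2A). Changes fitted in both directions relative to vehicle.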

Read-out in test [11]: growth arrest and DNA damage 45 (GADD45A), GADD45A (gene 1647)
Put plainly: LTEA_HepaRG_GADD45A: Life Technologies and Expression Analysis (LTEA) Assay for growth arrest and DNA damage 45 (GADD45A) using HepaRG (AID 2283458). The conditions noted are these: mRNA level, 48 h; actives raise or lower the signal. In a few lines:
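Transcript induction or loss, quantified by TaqMan qRT-PCR against three housekeeping genes, is the read-out. HepaRG cells received chemicals for 48 h across eight half-log concentrations from 100 uM in 0.5% DMSO; gain and loss fitted relative to DMSO.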

Read-out in test [12]: Forkhead box O3 (FOXO3), FOXO3 (gene 2309)
The test can be described thus: LTEA_HepaRG_FOXO3: Life Technologies and Expression Analysis (LTEA) Assay for Forkhead box O3 (FOXO3) using HepaRG (AID 2283459). The note with it: mRNA level, 48 h; actives raise or lower the signal. In outline:
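FOXO3 transcript measured by qRT-PCR (normalized to ACTB, GAPDH, POLR2A) after 48 h exposure of HepaRG cells in serum-free induction medium. Duplicates, eight half-log concentrations up to 100 uM, 0.5% DMSO; gain or loss fitted against DMSO.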

Read-out in test [13]: ABC Transporter (ABCB1), ABCB1 (gene 5243)
The test can be described thus: LTEA_HepaRG_ABCB1: Life Technologies and Expression Analysis (LTEA) Assay for ABC Transporter (ABCB1) using HepaRG (AID 2283460). The note with it: mRNA level, 48 h; actives raise or lower the signal. In outline:
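ABCB1 transcript level measured by TaqMan qRT-PCR against three housekeeping genes after 48 h chemical exposure of differentiated HepaRG cells. Top concentration 100 uM, half-log steps, eight points, 0.5% DMSO vehicle; bidirectional fit relative to DMSO.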

Read-out in test [14]: growth arrest and DNA damage 45 (GADD45B), GADD45B (gene 4616)
Put plainly: LTEA_HepaRG_GADD45B: Life Technologies and Expression Analysis (LTEA) Assay for growth arrest and DNA damage 45 (GADD45B) using HepaRG (AID 2283461). The conditions noted are these: mRNA level, 48 h; actives raise or lower the signal. In outline: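 HepaRG, ~100,000 cells/well, 48 h plating; serum-free induction medium; cpd 100 uM top, half-log x8, 0.5% DMSO, duplicate, 48 h; lysis in RLT, RNA isolation, qRT-PCR; norm ACTB/GAPDH/POLR2A; bidirectional fit vs DMSO.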

Read-out in test [15]: ABC Transporter (ABCC3), ABCC3 (gene 8714)
The test can be described thus: LTEA_HepaRG_ABCC3: Life Technologies and Expression Analysis (LTEA) Assay for ABC Transporter (ABCC3) using HepaRG (AID 2283462). The conditions noted are these: mRNA level, 48 h; actives raise or lower the signal. In a few lines:
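Human HepaRG, 48 h dosing, 8-pt half-log series from 100 uM, 0.5% DMSO vehicle, duplicates. ABCC3 mRNA by TaqMan qRT-PCR, housekeeping-normalized; bidirectional curve fit vs DMSO.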

Read-out in test [16]: ABC Transporter (ABCB11), ABCB11 (gene 8647)
The test can be described thus: LTEA_HepaRG_ABCB11: Life Technologies and Expression Analysis (LTEA) Assay for ABC Transporter (ABCB11) using HepaRG (AID 2283463). The conditions noted are these: mRNA level, 48 h; actives raise or lower the signal. In outline:
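ABCB11 transcript levels quantified by TaqMan qRT-PCR against three housekeeping genes after 48 h chemical exposure of HepaRG cultures. Concentrations up to 100 uM in half-log steps, 0.5% DMSO vehicle; both induction and suppression scored.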

Read-out in test [17]: Broad substrate specificity ATP-binding cassette transporter ABCG2 (Homo sapiens) (UniProt Q9UNQ0)
Put plainly: LTEA_HepaRG_ABCG2: Life Technologies and Expression Analysis (LTEA) Assay for ABC Transporter (ABCG2) using HepaRG (AID 2283465). The note with it: mRNA level, 48 h; actives raise or lower the signal. In a few lines:
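ABCG2 transcript was quantified by TaqMan qRT-PCR against three housekeeping genes in HepaRG cells. Cells were treated in duplicate for 48 h across an 8-point half-log series up to 100 uM, with 0.5% DMSO vehicle. Gain or loss versus DMSO was fit.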

Read-out in test [18]: Cyclin D2 (CCND2), CCND2 (gene 894)
The test can be described thus: LTEA_HepaRG_CCND2: Life Technologies and Expression Analysis (LTEA) Assay for Cyclin D2 (CCND2) using HepaRG (AID 2283449). The note with it: mRNA level, 48 h; actives raise or lower the signal. In outline: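 CCND2 transcript levels, quantified by qRT-PCR and normalised to three housekeeping genes, were fitted bidirectionally against 0.5% DMSO. HepaRG cultures were dosed 48 h in duplicate with an 8-point half-log series up to 100 uM.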

The nature of test [19]: CEETOX_H295R_TESTO: CeeTox H295R High-throughput Steroidogenesis Assay for Testosterone (TESTO) (AID 2283457). The conditions noted are these: actives raise or lower the signal. In outline: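 H295R, passage ≤10, 48 h dosing; media extracted with MTBE → HPLC-MS/MS for testosterone; 7-pt standard curve sets LLOQ/ULOQ; bidirectional fit vs DMSO; MTT viability same wells.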

Read-out in test [20]: ABC Transporter (ABCC2), ABCC2 (gene 1244)
The test can be described thus: LTEA_HepaRG_ABCC2: Life Technologies and Expression Analysis (LTEA) Assay for ABC Transporter (ABCC2) using HepaRG (AID 2283464). The note with it: mRNA level, 48 h; actives raise or lower the signal. In a few lines:
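HepaRG, 48 h post-plating; serum-free induction medium; cpd 8-pt, 100 uM top, half-log, 0.5% DMSO, duplicate, 48 h. Readout: ABCC2 mRNA by qRT-PCR, norm. ACTB/GAPDH/POLR2A. Bidirectional fit vs DMSO baseline.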

Each structure is given as a SMILES string. Calls of active or inactive are those of the source. Rule for the calls: active = hit-call score of the fitted dose curve at least 0.9, where 1 is the maximum; inactive = score below 0.9.

Chain of Broad substrate specificity ATP-binding cassette transporter ABCG2 (Homo sapiens) (Q9UNQ0 whole entry, looked up): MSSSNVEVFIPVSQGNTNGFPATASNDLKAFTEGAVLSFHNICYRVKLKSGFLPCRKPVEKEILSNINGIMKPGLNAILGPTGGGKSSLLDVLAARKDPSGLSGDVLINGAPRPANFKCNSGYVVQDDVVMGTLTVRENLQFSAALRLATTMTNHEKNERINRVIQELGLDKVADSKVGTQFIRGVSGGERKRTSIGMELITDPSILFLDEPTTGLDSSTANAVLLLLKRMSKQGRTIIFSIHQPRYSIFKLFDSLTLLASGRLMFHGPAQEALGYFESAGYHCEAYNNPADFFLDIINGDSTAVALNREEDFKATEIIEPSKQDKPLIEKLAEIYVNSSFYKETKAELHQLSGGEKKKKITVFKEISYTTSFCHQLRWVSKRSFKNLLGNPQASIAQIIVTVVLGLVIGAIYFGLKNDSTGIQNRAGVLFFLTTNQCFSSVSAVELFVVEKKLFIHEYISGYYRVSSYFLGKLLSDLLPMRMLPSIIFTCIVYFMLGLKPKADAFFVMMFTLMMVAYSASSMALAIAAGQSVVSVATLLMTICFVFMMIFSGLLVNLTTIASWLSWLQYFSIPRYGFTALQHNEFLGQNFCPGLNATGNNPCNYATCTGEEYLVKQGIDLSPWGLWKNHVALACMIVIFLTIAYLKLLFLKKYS
Chain of Fatty acid synthase (Homo sapiens) (P49327 whole entry, looked up): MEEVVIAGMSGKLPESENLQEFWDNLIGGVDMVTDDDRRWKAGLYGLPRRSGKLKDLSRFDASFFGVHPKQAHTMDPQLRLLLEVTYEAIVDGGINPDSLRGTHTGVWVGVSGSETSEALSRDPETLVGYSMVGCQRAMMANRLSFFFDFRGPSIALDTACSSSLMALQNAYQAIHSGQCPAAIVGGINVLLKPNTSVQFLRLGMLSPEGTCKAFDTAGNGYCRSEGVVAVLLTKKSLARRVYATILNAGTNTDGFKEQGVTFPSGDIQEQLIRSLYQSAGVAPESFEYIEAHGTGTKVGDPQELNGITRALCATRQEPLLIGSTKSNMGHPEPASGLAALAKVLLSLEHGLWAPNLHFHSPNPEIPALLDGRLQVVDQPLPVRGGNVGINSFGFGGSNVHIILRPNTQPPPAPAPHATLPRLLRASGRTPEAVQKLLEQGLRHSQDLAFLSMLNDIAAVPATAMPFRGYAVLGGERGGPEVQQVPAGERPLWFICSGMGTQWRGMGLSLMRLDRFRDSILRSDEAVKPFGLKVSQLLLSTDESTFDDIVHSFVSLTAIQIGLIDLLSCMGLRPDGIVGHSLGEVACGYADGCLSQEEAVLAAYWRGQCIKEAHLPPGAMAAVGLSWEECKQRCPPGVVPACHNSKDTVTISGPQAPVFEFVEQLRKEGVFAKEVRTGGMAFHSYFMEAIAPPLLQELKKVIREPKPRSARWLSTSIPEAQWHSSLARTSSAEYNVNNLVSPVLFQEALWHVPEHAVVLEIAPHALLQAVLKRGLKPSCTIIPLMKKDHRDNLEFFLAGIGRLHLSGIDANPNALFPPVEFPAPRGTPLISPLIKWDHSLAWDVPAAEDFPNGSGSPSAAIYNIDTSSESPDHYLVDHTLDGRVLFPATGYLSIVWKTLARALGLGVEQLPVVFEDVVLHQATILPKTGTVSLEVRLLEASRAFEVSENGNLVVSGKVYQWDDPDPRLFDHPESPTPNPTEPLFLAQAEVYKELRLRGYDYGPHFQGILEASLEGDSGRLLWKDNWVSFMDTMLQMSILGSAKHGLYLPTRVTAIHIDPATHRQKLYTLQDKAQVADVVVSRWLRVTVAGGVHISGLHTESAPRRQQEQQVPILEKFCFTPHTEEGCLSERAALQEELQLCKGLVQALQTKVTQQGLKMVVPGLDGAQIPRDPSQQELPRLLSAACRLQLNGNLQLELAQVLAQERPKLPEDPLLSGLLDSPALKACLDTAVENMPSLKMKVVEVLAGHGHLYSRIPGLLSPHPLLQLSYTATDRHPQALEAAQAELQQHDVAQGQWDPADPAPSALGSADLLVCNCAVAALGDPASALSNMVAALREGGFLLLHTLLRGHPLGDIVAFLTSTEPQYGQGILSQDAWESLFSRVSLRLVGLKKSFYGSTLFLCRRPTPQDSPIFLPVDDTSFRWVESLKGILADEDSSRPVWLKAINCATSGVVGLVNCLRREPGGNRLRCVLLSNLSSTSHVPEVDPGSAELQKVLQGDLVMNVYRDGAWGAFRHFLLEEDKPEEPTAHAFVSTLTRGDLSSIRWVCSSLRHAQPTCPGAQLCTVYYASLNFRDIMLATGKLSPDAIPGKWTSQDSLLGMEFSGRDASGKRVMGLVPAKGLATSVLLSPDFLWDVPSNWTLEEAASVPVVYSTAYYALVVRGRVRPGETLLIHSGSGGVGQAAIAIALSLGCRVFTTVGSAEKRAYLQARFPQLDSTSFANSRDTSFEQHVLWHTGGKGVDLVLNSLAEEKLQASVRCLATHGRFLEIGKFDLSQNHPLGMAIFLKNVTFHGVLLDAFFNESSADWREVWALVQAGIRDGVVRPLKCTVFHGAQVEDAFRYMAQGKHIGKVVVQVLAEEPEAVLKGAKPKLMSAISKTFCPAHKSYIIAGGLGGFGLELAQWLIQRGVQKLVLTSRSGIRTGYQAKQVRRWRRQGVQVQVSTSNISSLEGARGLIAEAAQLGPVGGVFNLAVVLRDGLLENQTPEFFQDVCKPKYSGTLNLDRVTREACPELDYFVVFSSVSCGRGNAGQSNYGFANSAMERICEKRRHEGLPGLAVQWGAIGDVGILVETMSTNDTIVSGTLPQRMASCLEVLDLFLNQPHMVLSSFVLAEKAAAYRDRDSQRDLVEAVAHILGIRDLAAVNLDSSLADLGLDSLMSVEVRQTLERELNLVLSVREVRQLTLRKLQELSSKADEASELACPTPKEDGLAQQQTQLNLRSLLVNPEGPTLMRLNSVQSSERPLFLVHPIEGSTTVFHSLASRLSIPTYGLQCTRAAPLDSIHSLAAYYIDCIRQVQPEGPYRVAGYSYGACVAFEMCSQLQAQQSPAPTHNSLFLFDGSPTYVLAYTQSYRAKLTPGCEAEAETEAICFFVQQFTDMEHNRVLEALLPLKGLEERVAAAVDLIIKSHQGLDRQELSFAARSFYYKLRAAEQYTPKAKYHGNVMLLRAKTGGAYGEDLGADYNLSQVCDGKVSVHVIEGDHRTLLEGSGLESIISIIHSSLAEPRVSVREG

As to `CC(C)=CCCC(C)=CC=O`, the result in [1], in test [2], in test [3], in test [4], in test [5] and in [6] was inactive. Also, the result in test [7], in test [9], in test [10], in [11], in [12] and in test [13] was inactive. Further, the call in test [14], in test [15], in test [16] and in [17] was inactive. In test [8], the AC50 was 63.9 µM (active).

For the compound `CCCCCCCCCCCCCCCO`, the figures for the AC50 in test [1] and in [8] were 14.8 µM (active) and 30.8 µM (active), respectively. In addition, the compound was classed as inactive in test [2], in test [3], in test [18], in [4], in test [5] and in test [6]. Moreover, the result in test [7], in test [9], in [10], in test [11], in test [12] and in [13] was inactive. The compound was called inactive in [14], in test [15], in test [16] and in test [17].

With `Cc1ccc(N)cc1O`, the AC50 in test [1] is 50 µM (active); in test [3], 26.3 µM (active); in [8], 26.4 µM (active); in test [16] it was 50 µM (active). Also, the call in test [18], in [4], in test [5], in [6], in test [7] and in [9] was inactive. Moreover, the result in [10], in test [19], in test [11], in [12], in [13] and in [14] was inactive. The outcome in [15], in test [20] and in test [17] was inactive.
